Data published in PubChem BioAssay (EPA / NIEHS).
Active and inactive are the calls of the source. The calls were made as follows: active = hit-call score of the fitted dose curve at least 0.9, where 1 is the maximum; inactive = score below 0.9.

System: not listed separately
Assay: ATG_CRE_CIS: Attagene CIS-FACTORIAL HepG2 Assay for human cAMP Responsive Element (CRE) binding protein 3 (AID 2282926)
Settings: HepG2 CRE cis-reporter, Attagene multiplexed mRNA; actives raise or lower the signal
In short: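 Assay format: transient reporter transfection of HepG2, 24 h treatment, total RNA isolation with DNase I step. Reporter abundance read by fluorescence after PCR and capillary separation; DMSO-normalised gain or loss fitting.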

Question: For `C=C(C)OC(C)=O`, which outcome is on record?
Answer: inactive

Question: With `C=CC(=O)O[C@H]1C[C@@H]2CC[C@@]1(C)C2(C)C` as the compound, how does the AC50 read?
Answer: 180 µM (active)

Question: For `COC(=O)c1ccc(C(=O)OC)c(C(=O)OC)c1`, which outcome is on record?
Answer: inactive

Question: With `Clc1cc(Cl)c(Cl)c(Cl)c1Cl` as the compound, how does the outcome read?
Answer: inactive

Target: CCAAT/enhancer-binding protein beta (Homo sapiens) (UniProt P17676)
Sequence (P17676 whole entry, looked up): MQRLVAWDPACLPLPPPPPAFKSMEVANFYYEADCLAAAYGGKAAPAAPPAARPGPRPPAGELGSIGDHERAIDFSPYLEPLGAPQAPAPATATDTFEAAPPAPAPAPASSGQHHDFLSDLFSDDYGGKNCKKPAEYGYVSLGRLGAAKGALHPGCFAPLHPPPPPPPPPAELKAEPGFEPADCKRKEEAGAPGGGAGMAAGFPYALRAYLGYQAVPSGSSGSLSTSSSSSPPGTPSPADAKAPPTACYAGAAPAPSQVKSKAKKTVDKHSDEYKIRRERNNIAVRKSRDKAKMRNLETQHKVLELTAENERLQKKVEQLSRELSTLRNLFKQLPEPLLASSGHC
Assay: ATG_C_EBP_CIS: Attagene CIS-FACTORIAL HepG2 Assay for human CCAAT/Enhancer Binding Protein (C/EBP) beta (AID 2282927)
Settings: HepG2 Attagene cis-factorial transcription factor reporter; actives raise or lower the signal
In short: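 HepG2 transiently transfected with multiplexed reporter units under cis-regulatory promoters reporting endogenous C/EBPb activity. After 24 h exposure, reporter mRNA assayed by RT-PCR, fluorescent labelling, HpaI digestion and capillary electrophoresis; bidirectional fitting versus DMSO.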

Question: With `CC(c1cc(C(C)(C)C)cc(C(C)(C)C)c1O)c1cc(C(C)(C)C)cc(C(C)(C)C)c1O` as the compound, how does the outcome read?
Answer: inactive

Question: Which outcome does the source give for `C=CCCCCCCCCOC(C)=O` here?
Answer: inactive

Question: For `CC(Cl)COP(=O)(OCC(C)Cl)OCC(C)Cl` (stereo unspecified), which outcome is on record?
Answer: inactive

Question: For `C[Si]1(C)O[Si](C)(C)O[Si](C)(C)O[Si](C)(C)O[Si](C)(C)O1`, which outcome is on record?
Answer: inactive

Question: With `O=C(C=Cc1ccccc1)OCCc1ccccc1` as the compound, how does the outcome read?
Answer: inactive

Question: For `CC(C)c1ccc(O)c(C(C)C)c1`, which outcome is on record?
Answer: inactive

Question: For `CC(=O)OCCc1ccccc1`, which outcome is on record?
Answer: inactive

Question: For `C=C(C)OC(C)=O`, which outcome is on record?
Answer: inactive

Question: Which outcome does the source give for `CCC1COC(=O)O1` (stereo unspecified) here?
Answer: inactive

Question: For `CCCCCCCCCC(C)=O`, which outcome is on record?
Answer: inactive

Question: Which outcome does the source give for `Cc1c[nH]c(=O)[nH]c1=O` here?
Answer: inactive

Question: For `O=C(O)CC(C(=O)O)S(=O)(=O)O` (stereo unspecified), which outcome is on record?
Answer: inactive

Question: Which outcome does the source give for `C=CC(=O)O[C@H]1C[C@@H]2CC[C@@]1(C)C2(C)C` here?
Answer: inactive

Question: With `C=CC(=O)OCCCCCCCCCC` as the compound, how does the outcome read?
Answer: inactive

Question: With `CC(=O)CC(=O)Nc1ccccc1C` as the compound, how does the outcome read?
Answer: inactive

Question: Which outcome does the source give for `CCCC(CC)c1ccccc1` (stereo unspecified) here?
Answer: inactive

Question: Which outcome does the source give for `COc1cc(O)c(C(=O)c2ccccc2)cc1S(=O)(=O)O` here?
Answer: inactive

Question: For `O=C1CCCN1C1CCCCC1`, which outcome is on record?
Answer: inactive

Question: For `CC1CCC(C(C)(C)S)C(=O)C1` (stereo unspecified), which outcome is on record?
Answer: inactive

Question: Which outcome does the source give for `COC(=O)c1ccc(C(=O)OC)c(C(=O)OC)c1` here?
Answer: inactive

Question: For `CCC(C)c1ccccc1` (stereo unspecified), which outcome is on record?
Answer: inactive

Question: For `O=S(=O)(O)c1ccc(Nc2nc(Nc3ccc(C=Cc4ccc(Nc5nc(Nc6ccc(S(=O)(=O)O)cc6)nc(N(CCO)CCO)n5)cc4S(=O)(=O)O)c(S(=O)(=O)O)c3)nc(N(CCO)CCO)n2)cc1`, which outcome is on record?
Answer: inactive

Question: Which outcome does the source give for `CC(C)(CO)COC(=O)C(C)(C)CO` here?
Answer: inactive

Question: Which outcome does the source give for `Clc1cc(Cl)c(Cl)c(Cl)c1Cl` here?
Answer: inactive

Question: For `O=C(O)C1CCC(C(=O)O)CC1` (stereo unspecified), which outcome is on record?
Answer: inactive

Question: With `CC1=CP(=O)(c2ccccc2)CC1` (stereo unspecified) as the compound, how does the outcome read?
Answer: inactive

Question: For `Cc1cc(=O)[nH]c(=O)[nH]1`, which outcome is on record?
Answer: inactive

Question: Which outcome does the source give for `CC(C)(C)C1CCC(=O)CC1` here?
Answer: inactive

Question: With `CCCCNS(=O)(=O)c1ccc(C)cc1` as the compound, how does the outcome read?
Answer: inactive

Question: For `CCOC(=O)c1ccccc1C`, which outcome is on record?
Answer: inactive

Question: For `c1ccc2sc(SSN3CCOCC3)nc2c1`, which outcome is on record?
Answer: inactive

Question: For `CC(C)CCOCc1ccccc1`, which outcome is on record?
Answer: inactive

Question: Which outcome does the source give for `COc1ccc(-c2coc3cc(O)cc(O)c3c2=O)cc1` here?
Answer: inactive

Question: With `O=C(O)/C=C/c1ccccc1` as the compound, how does the outcome read?
Answer: inactive

Question: Which outcome does the source give for `Nc1ccc(C(=O)O)cc1` here?
Answer: inactive

Question: For `CCCCC(CC)COS(=O)(=O)O` (stereo unspecified), which outcome is on record?
Answer: inactive

Question: With `CC(C)[N+](C)(CCOC(=O)C1c2ccccc2Oc2ccccc21)C(C)C` as the compound, how does the outcome read?
Answer: inactive

System: not listed separately
Assay: ATG_CMV_CIS: Attagene CIS-FACTORIAL HepG2 Assay for human CMV (Internal Marker) (AID 2282928);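 also: endpoint acts as a background internal control marker rather than a target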
Settings: HepG2 CMV promoter reporter, transcription factor profiling; actives raise or lower the signal
In short: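 Fluorescence intensity of RT-PCR-derived reporter fragments, resolved by capillary electrophoresis, gives the signal. HepG2 liver cells bearing transfected cis-element reporters were treated 24 h; activity in either direction was fit relative to DMSO-treated controls.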

Question: For `CC(c1cc(C(C)(C)C)cc(C(C)(C)C)c1O)c1cc(C(C)(C)C)cc(C(C)(C)C)c1O`, which outcome is on record?
Answer: inactive

Question: Which outcome does the source give for `CC(Cl)COP(=O)(OCC(C)Cl)OCC(C)Cl` (stereo unspecified) here?
Answer: inactive

Question: Which outcome does the source give for `C[Si]1(C)O[Si](C)(C)O[Si](C)(C)O[Si](C)(C)O[Si](C)(C)O1` here?
Answer: inactive

Question: For `O=C(C=Cc1ccccc1)OCCc1ccccc1`, which outcome is on record?
Answer: inactive

Question: Which outcome does the source give for `CC(C)c1ccc(O)c(C(C)C)c1` here?
Answer: inactive

Question: With `CC(=O)OCCc1ccccc1` as the compound, how does the outcome read?
Answer: inactive

Question: For `C=C(C)OC(C)=O`, which outcome is on record?
Answer: inactive

Question: Which outcome does the source give for `CCC1COC(=O)O1` (stereo unspecified) here?
Answer: inactive

Question: Which outcome does the source give for `CCCCCCCCCC(C)=O` here?
Answer: inactive

Question: Which outcome does the source give for `Cc1c[nH]c(=O)[nH]c1=O` here?
Answer: inactive

Question: With `O=C(O)CC(C(=O)O)S(=O)(=O)O` (stereo unspecified) as the compound, how does the outcome read?
Answer: inactive

Question: With `C=CC(=O)O[C@H]1C[C@@H]2CC[C@@]1(C)C2(C)C` as the compound, how does the outcome read?
Answer: inactive

Question: For `C=CC(=O)OCCCCCCCCCC`, which outcome is on record?
Answer: inactive

Question: For `CC(=O)CC(=O)Nc1ccccc1C`, which outcome is on record?
Answer: inactive

Question: For `CCCC(CC)c1ccccc1` (stereo unspecified), which AC50 is on record?
Answer: 153 µM (active)

Question: With `COc1cc(O)c(C(=O)c2ccccc2)cc1S(=O)(=O)O` as the compound, how does the outcome read?
Answer: inactive

Question: With `CC1CCC(C(C)(C)S)C(=O)C1` (stereo unspecified) as the compound, how does the outcome read?
Answer: inactive

Question: For `O=S(=O)(O)c1ccc(Nc2nc(Nc3ccc(C=Cc4ccc(Nc5nc(Nc6ccc(S(=O)(=O)O)cc6)nc(N(CCO)CCO)n5)cc4S(=O)(=O)O)c(S(=O)(=O)O)c3)nc(N(CCO)CCO)n2)cc1`, which outcome is on record?
Answer: inactive

Question: For `CC(C)(CO)COC(=O)C(C)(C)CO`, which outcome is on record?
Answer: inactive

Question: With `O=C(O)C1CCC(C(=O)O)CC1` (stereo unspecified) as the compound, how does the outcome read?
Answer: inactive

Question: With `CC1=CP(=O)(c2ccccc2)CC1` (stereo unspecified) as the compound, how does the outcome read?
Answer: inactive

Question: For `Cc1cc(=O)[nH]c(=O)[nH]1`, which outcome is on record?
Answer: inactive

Question: For `CC(C)(C)C1CCC(=O)CC1`, which outcome is on record?
Answer: inactive

Question: For `CCOC(=O)c1ccccc1C`, which outcome is on record?
Answer: inactive

Question: With `c1ccc2sc(SSN3CCOCC3)nc2c1` as the compound, how does the AC50 read?
Answer: 64 µM (active)

Question: Which AC50 does the source give for `COc1ccc(-c2coc3cc(O)cc(O)c3c2=O)cc1` here?
Answer: 21.6 µM (active)

Question: For `O=C(O)/C=C/c1ccccc1`, which outcome is on record?
Answer: inactive

Question: For `Nc1ccc(C(=O)O)cc1`, which outcome is on record?
Answer: inactive

Question: With `CCCCC(CC)COS(=O)(=O)O` (stereo unspecified) as the compound, how does the outcome read?
Answer: inactive

Question: For `CC(C)[N+](C)(CCOC(=O)C1c2ccccc2Oc2ccccc21)C(C)C`, which outcome is on record?
Answer: inactive

System: not listed separately
Assay: ATG_DR4_LXR_CIS: Attagene CIS-FACTORIAL HepG2 Assay for human Liver X Receptor (LXR), DR4 submotif (AID 2282929)
Settings: HepG2 Attagene DR4 cis-reporter, mRNA transcription; actives raise or lower the signal
In short: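 HepG2, transient MRTU transfection, cis-element (DR4) promoter; 24 h compound exposure; total RNA → oligo(dT) RT → PCR → 6-FAM primer extension → HpaI cut → CE. Gain/loss vs DMSO, bidirectional fit.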

Question: For `CC(c1cc(C(C)(C)C)cc(C(C)(C)C)c1O)c1cc(C(C)(C)C)cc(C(C)(C)C)c1O`, which outcome is on record?
Answer: inactive

Question: Which outcome does the source give for `C=CCCCCCCCCOC(C)=O` here?
Answer: inactive

Question: With `CC(Cl)COP(=O)(OCC(C)Cl)OCC(C)Cl` (stereo unspecified) as the compound, how does the outcome read?
Answer: inactive

Question: With `CC(=O)OCCc1ccccc1` as the compound, how does the outcome read?
Answer: inactive

Question: With `C=C(C)OC(C)=O` as the compound, how does the outcome read?
Answer: inactive

Question: With `CCC1COC(=O)O1` (stereo unspecified) as the compound, how does the outcome read?
Answer: inactive

Question: For `CCCCCCCCCC(C)=O`, which outcome is on record?
Answer: inactive

Question: With `Cc1c[nH]c(=O)[nH]c1=O` as the compound, how does the outcome read?
Answer: inactive

Question: Which outcome does the source give for `O=C(O)CC(C(=O)O)S(=O)(=O)O` (stereo unspecified) here?
Answer: inactive

Question: Which outcome does the source give for `C=CC(=O)O[C@H]1C[C@@H]2CC[C@@]1(C)C2(C)C` here?
Answer: inactive

Question: For `C=CC(=O)OCCCCCCCCCC`, which outcome is on record?
Answer: inactive

Question: For `CC(=O)CC(=O)Nc1ccccc1C`, which outcome is on record?
Answer: inactive

Question: Which outcome does the source give for `CCCC(CC)c1ccccc1` (stereo unspecified) here?
Answer: inactive

Question: With `COc1cc(O)c(C(=O)c2ccccc2)cc1S(=O)(=O)O` as the compound, how does the outcome read?
Answer: inactive

Question: For `O=C1CCCN1C1CCCCC1`, which outcome is on record?
Answer: inactive

Question: With `CC1CCC(C(C)(C)S)C(=O)C1` (stereo unspecified) as the compound, how does the outcome read?
Answer: inactive

Question: Which outcome does the source give for `CCC(C)c1ccccc1` (stereo unspecified) here?
Answer: inactive

Question: Which outcome does the source give for `O=S(=O)(O)c1ccc(Nc2nc(Nc3ccc(C=Cc4ccc(Nc5nc(Nc6ccc(S(=O)(=O)O)cc6)nc(N(CCO)CCO)n5)cc4S(=O)(=O)O)c(S(=O)(=O)O)c3)nc(N(CCO)CCO)n2)cc1` here?
Answer: inactive

Question: With `O=C(O)C1CCC(C(=O)O)CC1` (stereo unspecified) as the compound, how does the outcome read?
Answer: inactive

Question: With `CC1=CP(=O)(c2ccccc2)CC1` (stereo unspecified) as the compound, how does the outcome read?
Answer: inactive

Question: With `Cc1cc(=O)[nH]c(=O)[nH]1` as the compound, how does the outcome read?
Answer: inactive

Question: With `CC(C)(C)C1CCC(=O)CC1` as the compound, how does the AC50 read?
Answer: 160 µM (active)

Question: With `CCCCNS(=O)(=O)c1ccc(C)cc1` as the compound, how does the outcome read?
Answer: inactive

Question: With `CCOC(=O)c1ccccc1C` as the compound, how does the outcome read?
Answer: inactive

Question: Which AC50 does the source give for `c1ccc2sc(SSN3CCOCC3)nc2c1` here?
Answer: 100 µM (active)

Question: For `CC(C)CCOCc1ccccc1`, which outcome is on record?
Answer: inactive

Question: For `COc1ccc(-c2coc3cc(O)cc(O)c3c2=O)cc1`, which outcome is on record?
Answer: inactive

Question: Which outcome does the source give for `Nc1ccc(C(=O)O)cc1` here?
Answer: inactive

Question: For `CCCCC(CC)COS(=O)(=O)O` (stereo unspecified), which outcome is on record?
Answer: inactive

Question: With `CC(C)[N+](C)(CCOC(=O)C1c2ccccc2Oc2ccccc21)C(C)C` as the compound, how does the outcome read?
Answer: inactive
